Compound activity from PubChem.
MLLE-PAM2 inh = inhibitors of microRNA-mediated deadenylation, human PABP1 MLLE binding; AID 588489; P11940; inhibition, % at 20 µM; GST-MLLE / FITC-PAM2 fluorescence polarization; actives 0.36% (n = 360,000); in the data active = inhibition above about 35%, passing the limit was not always enough
Target sequence (P11940 whole entry, looked up): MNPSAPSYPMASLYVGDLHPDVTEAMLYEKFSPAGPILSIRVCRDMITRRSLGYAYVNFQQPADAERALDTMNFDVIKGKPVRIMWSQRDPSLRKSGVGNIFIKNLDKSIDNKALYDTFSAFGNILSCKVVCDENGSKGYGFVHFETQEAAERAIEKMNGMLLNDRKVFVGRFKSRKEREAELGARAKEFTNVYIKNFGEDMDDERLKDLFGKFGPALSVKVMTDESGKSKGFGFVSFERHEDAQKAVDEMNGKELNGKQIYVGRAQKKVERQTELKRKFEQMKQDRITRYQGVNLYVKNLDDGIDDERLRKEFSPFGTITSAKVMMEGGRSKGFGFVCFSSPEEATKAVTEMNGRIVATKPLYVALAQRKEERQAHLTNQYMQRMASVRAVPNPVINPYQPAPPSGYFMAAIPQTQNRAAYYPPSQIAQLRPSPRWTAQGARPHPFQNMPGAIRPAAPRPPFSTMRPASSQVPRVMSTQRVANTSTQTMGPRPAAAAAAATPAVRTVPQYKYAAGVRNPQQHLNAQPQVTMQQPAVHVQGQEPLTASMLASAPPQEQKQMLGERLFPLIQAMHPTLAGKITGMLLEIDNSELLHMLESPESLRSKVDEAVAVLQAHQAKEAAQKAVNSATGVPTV
eIF4H inh = inhibitors of RNA binding by human eIF4H | Q15056 | eIF4H fluorescence polarization binding assay | inhibition, % at 35 µM | actives 0.94% (n = 290,000) | AID 2012;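 also: calls also rest on retests at 20 µM and on dose response follow-up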
EBV gp42 inh = inhibitors of Epstein-Barr virus glycoprotein 42; Q1HVG2; Fluorescence polarization binding assay, mP read-out; inhibition, % (tested at 21.74 µM); actives 0.42% (n = 220,000); AID 1085; in the data active = inhibition above about 50%
MEX-5 binding = C. elegans MEX-5 TCR-2 RNA binding activity; AID 1832; MEX-5/FITC-TCR2 RNA binding, fluorescence polarization; hits give low values; activity score (negative = inhibition of binding), % at 10 µM; actives 0.38% (n = 300,000); Q9XUB2;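 active = inhibition past about -25% in most replicates, and total fluorescence under double the plate's negative control median, limit read from the data; inconclusive = replicates evenly split on the limit, or fluorescence at least double controls; inactive = too little inhibition in most replicates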
PABP polyA inh = PABP-poly(A) binding inhibition; actives 1% (n = 290,000); calls only at 35 µM; AID 2014; P11940; PABP-poly(A) RNA binding, fluorescence polarization;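 also: calls also rest on retests at 20 µM and on dose response follow-up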
Numbers stand for hits; 0 = inactive; ? = inconclusive; - = no result given; + = active, no number. In the library only some 1.8% were active in any assay of this set; here they are far more common. Unless noted, no rule for the calls is given here.

SMILES	MLLE-PAM2 inh	eIF4H inh	EBV gp42 inh	MEX-5 binding	PABP polyA inh
CCCCN(C(=S)NC(=O)c1ccccc1)c1c(N)n(Cc2ccccc2)c(=O)[nH]c1=O	37.4	0	0	0	0
Cc1ccc(S(=O)(=O)NNC(=O)C(=O)NNc2ccccn2)cc1	0	0	0	0	0
COc1ccc(NS(=O)(=O)c2ccc(NC(=S)NC(=O)c3cccc(F)c3)cc2)nn1	37.9	0	0	0	0
COc1ccc2nc(Cl)c(C3CC(c4ccco4)=NN3C(=O)CCC(=O)O)cc2c1 (stereo not drawn)	0	92	0	0	0
CCc1nc2c(OCc3ccccc3C)cccn2c1N(C)C(=O)C1CC1	0	-	-	-	-
Nc1nc(-c2cc(O)ccc2[N+](=O)[O-])cc(-c2ccccc2)c1[N+](=O)[O-]	0	98	-	0	+
COCCN(CCOC)Cc1cc(=O)oc2cc(C)ccc12	0	-	-	-	-
COC(=O)C1=COC(OC2OC(CO)C(O)C(O)C2O)C2C1C=CC2(O)CO (stereo not drawn)	0	89	0	-	+
Nc1ccc(/C=C/C(=O)c2ccco2)cc1	0	54	0	0	+
CCc1nnc(NC(=O)CSc2sc3c(O)cc(=O)[nH]c3c2C#N)s1	0	90	-	0	+
COc1ccc(CCNC(=O)Nc2nc(CN)cs2)cc1OC	0	-	-	-	-
O=C1c2ccccc2C(=O)c2c(O)c(O)cc(O)c21	0	-	-	-	-
CCOC(=O)C1=C(C)Nc2ccc(C)cc2S1	50.1	0	0	0	0
O=C(N=Nc1ccc(NOC(=O)c2ccccc2Br)cc1)c1ccccc1O	-	0	51.1	0	0
O=C(O)c1ccccc1N=Nc1ccc(O)cc1	41.4	-	-	0	-
CN[C@H]1C[C@@H](c2ccccc2)N(C(C)=O)C[C@H]1CO	0	-	-	-	-
Cc1nc(-c2ccccc2)sc1-c1ccnn1C	0	0	0	0	0
Cc1ccc(N=Cc2nc(-c3ccc(C)cc3)oc2O)cc1	0	0	0	-42.4	0
Cc1ccc(OCC(=O)NC2=NCCS2)cc1	0	0	0	0	0
Cc1cc(C)cc(NC(=O)CCN2CCCC2)c1	0	0	0	0	+
CC(C)=C(C#N)c1nc2ccccc2s1	0	0	0	0	0
OCC1CCCN(C(=S)Nc2ccc(OC(F)F)cc2)C1 (stereo not drawn)	0	0	0	0	0
CCC(=NCCc1ccc(OC)c(OC)c1)C1=C(O)CC(C)(C)CC1=O	0	+	0	0	0
COc1cc(/C=C2\SC(=O)N(c3ccc(Cl)cc3)C2=O)cc([N+](=O)[O-])c1O	0	95.5	100.1	-	0
CCOC(=O)c1c2c3c(cccc3[nH]c1=O)C(=O)c1ccccc1-2	0	0	0	0	0
SMILES	MLLE-PAM2 inh	eIF4H inh	EBV gp42 inh	MEX-5 binding	PABP polyA inh
CC1=CC(C)C2(COC(c3ccc[n+](C)c3)OC2)C(C)C1 (stereo not drawn)	0	0	0	-	+
N=c1c(S(=O)(=O)c2ccc(Br)cc2)cc2c(=O)n3ccccc3nc2n1C1CCCCC1	0	0	-	-44.9	0
O=c1c2ccccc2sc2nc(C3CCCCC3)n(Cc3ccco3)c(=O)c12	0	0	0	0	0
Cn1nc(C(=O)NCC(=O)Nc2ccc(F)c(F)c2)ccc1=O	0	-	-	-	-
Cc1ccn2c(NC3CCCC3)c(-c3cccs3)nc2c1	0	52.7	0	0	+
C[C@H]1CNC(=O)c2c(C(=O)Nc3ccc(CNC(=O)OC(C)(C)C)cc3)ncn21	0	-	-	-	-
CC(C)=C(NC(=O)c1ccccc1Br)C(=O)NCCc1nc2ccccc2[nH]1	0	112.0	0	0	+
Cc1ccc(-n2c(N)c(C(N)=O)sc2=S)c(C)c1	0	60	0	-	0
COc1ccc(C2=CCCCCC2)cc1OC	0	-	-	-	-
CCc1noc(C)c1C(=O)NCCN1C(=O)S/C(=C\c2ccccc2F)C1=O	0	-	-	-	-
CC(Cc1ccc(O)c(O)c1)C(C)Cc1ccc(O)c(O)c1 (stereo not drawn)	-	-	-	-36	-
CC1C(=O)N(Cc2cn(CCC3OCCO3)nn2)CCS(=O)(=O)N1Cc1ccc(-c2ccc(Cl)cc2)cc1 (stereo not drawn)	0	-	-	-	-
COc1ccccc1N1CCN(/N=C/c2c(C)nn(-c3ccccc3)c2C)CC1	40.5	0	0	0	0
N#C/C(=C\c1cc(Br)ccc1F)C(=O)NC1CC1	0	0	-	0	0
COc1ccc2c(C=Nc3c(C)n(C)n(-c4ccccc4)c3=O)c(O)n(Cc3ccco3)c(=O)c2c1	0	0	78	0	0
Cc1cccc(NC(=O)C(=O)NCC2CCCN2S(=O)(=O)c2cccs2)c1 (stereo not drawn)	0	-	-	-	-
COc1ccc(CNC(=O)CSc2nc(-c3ccccc3)cc(-c3cccs3)c2C#N)cc1	0	0	0	0	0
Cc1ccc(S(=O)(=O)N2CCCCC2)cc1NC(=S)NC(=O)c1ccco1	40	0	0	0	0
COc1ccccc1N1CCN(C(=O)[C@H](C)NS(=O)(=O)c2ccc3c(c2)OCCCO3)CC1	41	-	-	-	-
Oc1ccccc1C=NC1=NN(c2cccc(C(F)(F)F)c2)CC1	0	0	112.9	0	0
COCc1cc(C)nc(SCC(=O)Oc2ccccc2)c1C#N	0	0	0	0	0
CCOC(=O)N1CCN(Cc2c(O)ccc3ccccc23)CC1	40	0	0	0	0
O=C(O)CCCN1C(=O)/C(=C/C=C/c2ccco2)SC1=S	0	97.7	0	0	+
CCC(CC)Nc1ccc(C(CC(N)=O)NC(=O)Cc2cccc3ccccc23)cc1[N+](=O)[O-] (stereo not drawn)	0	0	-	0	+
Cc1cc[n+](-c2[nH]c(=O)sc2/C=N/NC([S-])=Nc2ccccc2)cc1C	0	?	64	0	0
SMILES	MLLE-PAM2 inh	eIF4H inh	EBV gp42 inh	MEX-5 binding	PABP polyA inh
N=c1oc2ccccc2cc1-c1nc(-c2ccccc2)cs1	0	?	0	0	0
OC(c1cccnc1)c1nc(-c2cccc(F)c2)cs1 (stereo not drawn)	0	-	-	-	-
O=c1oc2ccc3ccccc3c2cc1-c1nnc(-c2ccccc2)o1	0	0	0	0	0
COCCNc1nc(Nc2ccc(Cl)cc2F)c2sccc2n1	0	-	-	-	-
COc1ccc(/C=C2/C(=O)OCc3cc(OC)c(OC)cc32)cc1	0	+	0	0	+
OCC1CCCN(C(=S)Nc2ccc(Nc3ccccc3)cc2)C1 (stereo not drawn)	0	?	0	0	+
N#C/C(=C\C=C\c1ccccc1[N+](=O)[O-])C(=O)NC1CCCCC1	0	0	0	0	?
CCN(CC)S(=O)(=O)c1cccc(C(=O)N/N=C2\CC(=O)CC(C)(C)C2)c1	0	0	0	0	0
Cc1ccc(NC(=S)Nc2ccc3[nH]c(=O)[nH]c3c2)cc1C	43	0	0	-	0
C/C(=N\NC(=O)c1cc(O)ccc1O)c1cccc(NC(=O)c2cccc(Cl)c2)c1	0	85	-	0	+
O=C(Nc1cccc2[nH]c([C@H]3C[C@H](O)[C@@H](CO)O3)nc12)NC(c1ccccc1)c1ccccc1	0	-	-	-	-
CCOC(=O)C1CCN(Cc2c(O)ccc3ccccc23)CC1	0	0	0	0	0
Nn1c(SCC(=O)NCCN2C(=O)CSC2=O)nnc1-c1ccc(OC(F)F)cc1	0	-	-	0	-
Cn1c(=O)c2c(ncn2CC(=O)OCC(=O)c2ccc(Br)cc2)n(C)c1=O	0	-	-	-	-
